The test system of assay [1] is Plasmodium falciparum Sir2 (PF13_0152, Sir2A). The assay is described as follows: Plasmodium falciparum Sir2A binding compounds – biochemical, small-molecule microarray, 635 nm fluorescence, primary screen (AID 1098).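 Note: score merges spot fluorescence intensity with its signal-to-noise ratio.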 The conditions noted are these: fluorescence 635 nm, higher = more signal.
Assay [2] can be described thus: probe aDKK1 binding to arrayed compounds – biochemical, biotinylated probe, 635/667 nm fluorescence, primary screen (AID 1099).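 Note: score merges 667nm spot fluorescence with signal to noise across triplicate slides.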 The conditions noted are these: small-molecule microarray, higher = more signal.
The nature of assay [3]: probe aCHRDL2 binding to arrayed compounds – biochemical, biotinylated probe, 635/667 nm fluorescence, primary screen (AID 1100). Conditions: small-molecule microarray, higher = more signal.
Assay [4] can be described thus: change in splice reporter luminescence, either direction, cell-based, HEK293, spliceosome inhibition project, primary screen (AID 1101).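 Note: HEK293 cells carrying a splicing-competent luciferase reporter gene; test concentration not given here.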 Conditions: HEK293 splicing luciferase reporter, 24 h, higher = more signal, called active from +8 up or from −8 down.
For assay [5], the target named is Fibroblast growth factor 10 (Homo sapiens) (UniProt O15520). In words: compounds binding fibroblast growth factor 10 – biochemical, small-molecule microarray, 635 nm fluorescence, primary screen (AID 1102). Conditions: FGF10 binding, fluorescence 635 nm, higher = more signal.
Chain of Fibroblast growth factor 10 (Homo sapiens) (O15520 whole entry, looked up): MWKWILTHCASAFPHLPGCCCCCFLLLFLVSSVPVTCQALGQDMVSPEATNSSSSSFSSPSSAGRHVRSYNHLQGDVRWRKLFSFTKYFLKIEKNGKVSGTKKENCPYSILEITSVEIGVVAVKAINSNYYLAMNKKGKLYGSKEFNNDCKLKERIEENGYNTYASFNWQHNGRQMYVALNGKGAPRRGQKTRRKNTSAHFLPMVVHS
In assay [6] the test system is glycogen synthase kinase-3 (GSK3A per assay name; protocol says GSK3B). The assay is described as follows: compounds binding glycogen synthase kinase-3 – biochemical, small-molecule microarray, 635 nm fluorescence, GSK3A, primary screen (AID 1103). Note: the record names both GSK3A and GSK3B. The conditions noted are these: fluorescence 635 nm, higher = more signal.
For assay [7], the target named is Epidermal growth factor receptor (Homo sapiens) (UniProt P00533). In words: compounds binding epidermal growth factor receptor – biochemical, small-molecule microarray, 635 nm fluorescence, primary screen (AID 1104).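 Note: score merges 667 nm emission intensity with spot signal to noise over triplicate slides.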 Conditions: EGFR binding, higher = more signal.
Chain of Epidermal growth factor receptor (Homo sapiens) (P00533 whole entry, looked up): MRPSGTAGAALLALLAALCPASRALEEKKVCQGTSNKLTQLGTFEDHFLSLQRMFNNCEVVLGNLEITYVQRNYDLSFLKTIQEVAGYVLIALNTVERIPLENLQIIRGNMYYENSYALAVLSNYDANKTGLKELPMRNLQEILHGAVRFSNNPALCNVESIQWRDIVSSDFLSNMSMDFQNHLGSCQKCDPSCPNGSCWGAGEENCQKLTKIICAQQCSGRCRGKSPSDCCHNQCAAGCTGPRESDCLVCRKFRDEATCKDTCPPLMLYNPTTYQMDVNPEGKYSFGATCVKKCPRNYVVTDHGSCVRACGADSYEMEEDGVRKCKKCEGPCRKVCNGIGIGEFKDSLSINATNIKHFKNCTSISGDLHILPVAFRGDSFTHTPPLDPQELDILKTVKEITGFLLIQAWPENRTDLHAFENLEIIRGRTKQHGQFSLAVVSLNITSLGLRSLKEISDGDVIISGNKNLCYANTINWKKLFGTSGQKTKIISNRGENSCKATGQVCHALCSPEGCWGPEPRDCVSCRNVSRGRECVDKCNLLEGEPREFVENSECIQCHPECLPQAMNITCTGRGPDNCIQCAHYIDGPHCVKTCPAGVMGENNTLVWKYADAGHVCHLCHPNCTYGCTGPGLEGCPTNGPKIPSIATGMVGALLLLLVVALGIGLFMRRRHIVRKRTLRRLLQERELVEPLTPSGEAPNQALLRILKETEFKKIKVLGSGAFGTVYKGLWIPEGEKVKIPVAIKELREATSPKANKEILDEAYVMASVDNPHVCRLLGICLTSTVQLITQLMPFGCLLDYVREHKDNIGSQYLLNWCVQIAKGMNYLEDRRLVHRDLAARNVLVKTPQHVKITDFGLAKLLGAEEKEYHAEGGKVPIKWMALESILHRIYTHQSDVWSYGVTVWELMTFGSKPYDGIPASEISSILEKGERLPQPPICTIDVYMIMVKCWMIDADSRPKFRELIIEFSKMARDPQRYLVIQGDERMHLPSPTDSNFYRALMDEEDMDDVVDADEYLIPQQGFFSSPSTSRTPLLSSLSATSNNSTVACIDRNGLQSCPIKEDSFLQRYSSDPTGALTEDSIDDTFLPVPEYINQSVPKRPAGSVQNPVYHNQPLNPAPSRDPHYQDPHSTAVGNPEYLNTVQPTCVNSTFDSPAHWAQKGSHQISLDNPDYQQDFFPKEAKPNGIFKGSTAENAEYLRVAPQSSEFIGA
The target of assay [8] is Follistatin-related protein 3 (Homo sapiens) (UniProt O95633). The assay is described as follows: compounds binding follistatin-related protein 3 – biochemical, small-molecule microarray, 635 nm fluorescence, primary screen (AID 1105).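 Note: score merges emission near 667 nm and signal to noise per printed spot across three slides.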 Conditions: FSTL3 binding, higher = more signal.
Chain of Follistatin-related protein 3 (Homo sapiens) (O95633 whole entry, looked up): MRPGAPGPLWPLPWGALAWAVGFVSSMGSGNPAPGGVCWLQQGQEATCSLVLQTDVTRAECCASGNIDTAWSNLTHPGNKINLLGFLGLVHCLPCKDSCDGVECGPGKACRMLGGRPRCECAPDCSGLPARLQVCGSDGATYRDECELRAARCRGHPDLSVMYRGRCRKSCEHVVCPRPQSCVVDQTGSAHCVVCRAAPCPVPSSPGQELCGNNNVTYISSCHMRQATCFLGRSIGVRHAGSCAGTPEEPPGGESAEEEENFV
For assay [9], the target named is Dickkopf-related protein 1 (Homo sapiens) (UniProt O94907). The assay is described as follows: small molecules binding DKK1 protein – biochemical, small-molecule microarray, 635 nm fluorescence scan, primary screen (AID 1106).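 Note: score merges emission near 667 nm with signal to noise over three replicate slides.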 The conditions noted are these: higher = more signal.
Chain of Dickkopf-related protein 1 (Homo sapiens) (O94907 whole entry, looked up): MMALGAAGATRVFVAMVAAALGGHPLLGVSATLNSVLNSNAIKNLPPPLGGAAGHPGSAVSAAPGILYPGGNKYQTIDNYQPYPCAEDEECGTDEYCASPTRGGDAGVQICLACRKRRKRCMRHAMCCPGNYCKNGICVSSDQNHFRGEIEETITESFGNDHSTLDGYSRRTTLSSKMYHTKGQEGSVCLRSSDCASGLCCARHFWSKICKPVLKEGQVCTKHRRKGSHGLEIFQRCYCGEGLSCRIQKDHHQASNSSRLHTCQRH
For assay [10], the system named is Inhibin beta A chain (activin A). In words: small molecules binding activin A – biochemical, small-molecule microarray, 635 nm fluorescence scan, primary screen (AID 1107).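 Note: mouse activin A protein probed at 4.33 µg/mL on printed slides; score merges bound-protein fluorescence near 667 nm with spot signal-to-noise.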 Conditions: INHBA, higher = more signal.
In assay [11] the test system is Human papillomavirus type 1a protein E7 (residues 44-93). The assay is described as follows: small molecules binding HPV E7 44-93 – biochemical, small-molecule microarray, residues 44-93, 635 nm fluorescence, primary screen (AID 1108).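 Note: E7 fragment applied at 1 µg/mL in TBST for 1 h at 4 C; score combines spot fluorescence with its signal to noise ratio.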 The conditions noted are these: fluorescence 635 nm, higher = more signal.
Assay [12] in a line: hepatitis C replication reporter changes, two-sided – Huh7 cells, luciferase reporter, HCV replication inhibitor project, primary screen (AID 1109).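 Note: huh7 hepatoma cells harbouring a luciferase neomycin HCV replicon reporter; luciferase luminescence as measure of HCV replicon replication; test concentration not given here.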 Conditions: Huh7 HCV replicon luciferase reporter, 48 h; higher = more signal. Background: A reporter such as luciferase makes a cellular process visible.
For assay [13], the target named is Left-right determination factor 2 (Homo sapiens) (UniProt O00292). In words: small molecules binding LEFTY2 protein – biochemical, small-molecule microarray, 635 nm fluorescence scan, primary screen (AID 1110). Conditions: higher = more signal.
Chain of Left-right determination factor 2 (Homo sapiens) (O00292 whole entry, looked up): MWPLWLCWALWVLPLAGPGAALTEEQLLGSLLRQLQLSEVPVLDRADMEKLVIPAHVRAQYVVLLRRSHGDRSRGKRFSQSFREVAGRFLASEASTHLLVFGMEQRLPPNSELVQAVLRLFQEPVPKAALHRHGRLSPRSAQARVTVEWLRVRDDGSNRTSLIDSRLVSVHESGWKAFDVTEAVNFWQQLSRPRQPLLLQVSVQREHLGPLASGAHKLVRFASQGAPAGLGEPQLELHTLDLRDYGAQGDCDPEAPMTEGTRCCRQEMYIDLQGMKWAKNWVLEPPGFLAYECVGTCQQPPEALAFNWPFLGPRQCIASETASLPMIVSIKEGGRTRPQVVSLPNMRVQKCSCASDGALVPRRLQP
For assay [14], the target named is Calmodulin-1 (Homo sapiens) (UniProt P0DP23). In words: small molecules binding calmodulin-1 with EGTA – biochemical, small-molecule microarray, Cy5-labelled CALM1, profiling panel (AID 1111).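 Note: labelled calmodulin applied in Tris saline Tween buffer holding calcium plus EGTA and DTT.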 Conditions: Cy5-CALM1 binding fluorescence, higher = more signal.
The target is the same in assay [15]. In words: small molecules binding Ca-loaded calmodulin-1 – biochemical, small-molecule microarray, Cy5-labelled CALM1, plus calcium, artefact control for SMM control-protein annotation, profiling panel (AID 1112).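 Note: score merges spot fluorescence with signal to noise from triplicate slides.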 Conditions: Cy5-CALM1 binding fluorescence, higher = more signal.
Assay [16] can be described thus: probe aWnt5a binding to arrayed compounds – biochemical, biotinylated probe, 635/667 nm fluorescence, primary screen (AID 1113).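 Note: score merges 667 nm fluorescence intensity with signal-to-noise per printed feature.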 Conditions: small-molecule microarray, higher = more signal.
Assay [17] in a line: probe aShh binding to arrayed compounds – biochemical, biotinylated probe, 635/667 nm fluorescence, primary screen (AID 1114).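 Note: probe is biotin-labelled aShh protein from a stem cell growth factor screen; measures binding of labelled protein to compounds printed on the slide; score merges feature fluorescence at 667 nm with signal-to-noise.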 The conditions noted are these: small-molecule microarray, higher = more signal.
The nature of assay [18]: probe aNog binding to arrayed compounds – biochemical, biotinylated probe, 635/667 nm fluorescence, primary screen (AID 1115).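 Note: probe is biotinylated aNog protein used at 0.15 µg/mL for 1 h at 4 C; z-score combines 667 nm fluorescence of each spot with its signal to noise.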 Conditions: small-molecule microarray, higher = more signal.
Assay [19] has as its target Torsin-1A-interacting protein 1 (Homo sapiens) (UniProt Q5JTV8). The assay is described as follows: compound microarray binding of lysate hLAP1 – cell lysate, small-molecule microarray, COS7 lysate, 635/667 nm fluorescence, primary screen (AID 1116). Conditions: 635 nm fluorescence, higher = more signal.
Assay [20] addresses Alpha-bungarotoxin (Bungarus multicinctus) (UniProt P60615). In words: compounds binding labelled alpha-BTX control protein – biochemical, small-molecule microarray, Alexa647 label, 635/667 nm fluorescence, artefact control for SMM control protein annotation, profiling panel (AID 1117). Conditions: alpha-BTX-A647 binding fluorescence, higher = more signal.

The source made the active and inactive calls.

Chain of Torsin-1A-interacting protein 1 (Homo sapiens) (Q5JTV8 whole entry, looked up): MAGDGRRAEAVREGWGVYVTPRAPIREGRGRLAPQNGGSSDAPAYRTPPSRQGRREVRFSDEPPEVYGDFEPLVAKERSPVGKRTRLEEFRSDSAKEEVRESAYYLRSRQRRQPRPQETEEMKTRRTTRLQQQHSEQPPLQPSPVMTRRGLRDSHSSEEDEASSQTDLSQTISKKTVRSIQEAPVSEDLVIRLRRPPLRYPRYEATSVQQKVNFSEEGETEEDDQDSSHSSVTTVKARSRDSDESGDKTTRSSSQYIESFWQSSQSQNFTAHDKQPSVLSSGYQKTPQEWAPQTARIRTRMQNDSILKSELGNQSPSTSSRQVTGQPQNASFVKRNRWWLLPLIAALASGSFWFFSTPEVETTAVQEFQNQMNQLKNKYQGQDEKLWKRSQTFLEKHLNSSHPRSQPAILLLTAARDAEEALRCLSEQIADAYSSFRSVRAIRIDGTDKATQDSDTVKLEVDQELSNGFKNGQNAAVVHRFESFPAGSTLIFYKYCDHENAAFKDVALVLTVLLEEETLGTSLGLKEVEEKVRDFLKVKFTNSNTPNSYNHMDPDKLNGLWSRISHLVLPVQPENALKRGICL
Chain of Alpha-bungarotoxin (Bungarus multicinctus) (P60615 whole entry, looked up): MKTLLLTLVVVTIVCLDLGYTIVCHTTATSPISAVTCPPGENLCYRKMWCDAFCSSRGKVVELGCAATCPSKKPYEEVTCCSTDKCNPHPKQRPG

For `CCOC(=O)C=Cc1cc([N+](=O)[O-])ccc1O`, the composite z-score in assay [1] is -0.551; in assay [2] it was -0.14; in [3], -0.134; in assay [5], -0.395; in assay [6], -0.398; in assay [7], -0.899. The composite z-score was -0.971 in assay [8]; -0.693 in [9]; -0.855 in [10]; 0.0311 in assay [11]; -0.609 in assay [13]; -0.211 in [14]. In addition, the composite z-score in assay [15] is -0.5; in assay [16] it was -0.124; in assay [17], 0.173; in [18], -0.377; in assay [19], 0.106; in assay [20], -0.234. Further, the z-score in assay [4] was -1.72 (inactive); in assay [12], -1.47.
For the molecule `COC(=O)C=C(CC(O)c1cccc(Cl)c1)OC` (stereo not given), the composite z-score in [1] was -0.02; in assay [2], 1.5; in [3], 0.48; in assay [5], 0.182; in [6], -0.134; in assay [7] it was -0.485. Further, the composite z-score is -0.374 in assay [8]; -0.186 in assay [9]; 1.14 in [10]; -0.734 in assay [11]; -0.17 in assay [13]; 1.27 in assay [14]. Also, the composite z-score came to 1.01 in [15]; 0.23 in [16]; 0.506 in [17]; 1.93 in assay [18]; 1.99 in assay [19]; 1.51 in assay [20]. Further, the z-score in assay [4] was -1.12 (inactive); in [12] it was -0.923.
Turning to `[N-]=[N+]=NCc1ccccc1[C@@H]1OC(c2ccc(OCCCO)cc2)=N[C@]1(Cc1ccccc1N=[N+]=[N-])C(=O)N1CCOCC1`, the composite z-score stood at 0.814 in assay [1]; 1.22 in assay [2]; 1.35 in assay [3]; 1.33 in [5]; 1.3 in assay [6]; 0.248 in assay [7]. Further, the composite z-score was 0.783 in assay [8]; 0.231 in assay [9]; 0.73 in [10]; 0.841 in assay [11]; 0.404 in assay [13]; 1.97 in assay [14]. For the same molecule, the composite z-score was 0.995 in assay [15]; 0.334 in [16]; 0.686 in [17]; 2.35 in [18]; 1.44 in [19]; 1.82 in [20]. The figures for the z-score in [4] and in assay [12] were 0.783 (inactive) and -1.56, respectively.
With `CC(=O)NCCCC[C@@H]1NC(=O)[C@@H]2C[C@H](C(=O)NCCCCCCNC(=O)CS)[C@H](c3cccc(OCCO)c3)N2C1=O`, the composite z-score in assay [1] was 1.76; in assay [2], -0.0828; in assay [3], 0.466; in [5], 0.639; in assay [6], 1.12; in assay [7], 0.37. For the same molecule, the composite z-score in [8] stood at 0.325; in [9], 0.791; in assay [10] it was 0.388; in [11], 0.517; in assay [13] it was 0.221; in assay [14], 0.572. For the same molecule, the composite z-score in assay [15] is 0.361; in [16] it was 0.0004; in [17], -0.142; in [18] it was -0.196; in assay [19], 0.16; in assay [20], 0.505. Besides, the values for the z-score in [4] and in assay [12] were -0.289 (inactive) and -0.938, respectively.
In the case of `COCCCNC(=O)[C@@]1(Cc2ccccc2)N=C(c2ccc(OCCCO)cc2)O[C@H]1c1ccccc1`, the composite z-score in assay [1] is 1.19; in assay [2] it was 1.22; in assay [3], 1.28; in [5], 0.849; in [6], 1.02; in assay [7], -0.804. The composite z-score is -0.569 in assay [8]; -0.728 in assay [9]; 1.01 in assay [10]; 0.53 in [11]; -0.582 in assay [13]; 2.34 in assay [14]. For the same molecule, the composite z-score is 1.05 in [15]; -0.174 in assay [16]; -0.36 in assay [17]; -0.442 in [18]; 1.96 in assay [19]; 2.34 in assay [20]. Besides, the values for the z-score in assay [4] and in assay [12] were 0.272 (inactive) and -1.39, respectively.
Consider `C=CCOC(=O)[C@H]1[C@@H]2C(=O)O[C@@H](c3ccccc3)[C@@H](c3ccccc3)N2[C@@H](c2ccc(OCCOC(=O)[C@@H]3C[C@@H]4C(=O)N[C@@H](CCCCN(C)C)C(=O)N4[C@@H]3c3ccc(O)cc3)cc2)[C@]12C(=O)Nc1ccc(I)cc12`, for which the composite z-score in assay [1] is 1.04; in assay [2], 0.26; in assay [3] it was -0.0178; in assay [5], 0.735; in [6], 1.32; in assay [7], 0.537. The composite z-score in assay [8] is 1.08; in assay [9] it was 1.06; in assay [10], -0.389; in assay [11] it was -0.562; in [13], 0.698; in assay [14] it was 0.134. The composite z-score was -0.547 in assay [15]; -0.113 in assay [16]; 0.462 in assay [17]; 1.18 in assay [18]; 1.36 in assay [19]; 1.32 in assay [20]. The figures for the z-score in [4] and in [12] were -0.433 (inactive) and -2.99, respectively.
For `CC(C)(C)OC(=O)CC[C@@]1(C(=O)NCC(O)CO)N=C(c2ccc(OCCCO)cc2)O[C@@H]1c1ccccc1N=[N+]=[N-]` (stereo not given in full), the composite z-score in [1] was 1.72; in assay [2], 0.836; in [3], 1.15; in assay [5] it was 1.36; in assay [6], -0.454; in assay [7] it was -0.468. Also, the composite z-score in assay [8] is 0.114; in assay [9] it was 0.311; in assay [10] it was 0.906; in [11] it was 1.47; in [13] it was -0.586; in assay [14], 1.67. The composite z-score came to 0.414 in assay [15]; 0.0279 in assay [16]; 0.13 in assay [17]; 1.71 in assay [18]; 2.29 in assay [19]; 1.6 in assay [20]. Also, the z-score is -0.764 (inactive) in [4] and 0.0173 in [12].
Consider `COc1cc2c(cc1O)C(C1CC1)N(Cc1cc3c(cc1Br)OCO3)CC2` (stereo not given), for which the composite z-score in assay [1] was 0.802; in assay [2], -0.197; in assay [3], 0.655; in assay [5] it was -1.02; in assay [6], -1.26; in assay [7] it was -1.12. For the same molecule, the composite z-score was -1.35 in assay [8]; -0.948 in assay [9]; -0.13 in assay [10]; 0.0206 in assay [11]; -1.25 in assay [13]; -0.515 in assay [14]. The composite z-score in [15] is -0.58; in assay [16] it was -0.124; in assay [17] it was -0.134; in assay [18] it was -0.33; in [19], -0.447; in [20], -0.745. Besides, the z-score is -0.39 (inactive) in assay [4] and -3.51 in [12].

Source of the values: PubChem BioAssay.
